# Reference: PubChem BioAssay (NCI)
# This is part of a sample that, as a whole, favours compounds with a hit. Of some 79,000 tested, about 15% had one in any assay. Unmarked numbers belong to inactive results. Calls of active or inactive are those of the source. No stated cut-off is given here; in the data, active means growth inhibition above about 70%; inactive means the rest.
# How the values were obtained:
# [1] = NCI Yeast Anticancer Drug Screen. Data for the rad52 strain (AID 147);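 further: 0% = growth of vehicle-treated control cultures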; details: S. cerevisiae rad52 mutant growth inhibition, stronger effect = higher value
# Outline: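 Read-out: growth inhibition versus vehicle-treated controls. Cells were a DNA repair-deficient yeast strain treated with compounds.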
# [2] = NCI Yeast Anticancer Drug Screen. Data for the wt1 strain (AID 149);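 further: 0% = growth of vehicle-treated wt1 cultures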; details: S. cerevisiae wt1 strain (SPY 50644) growth inhibition, stronger effect = higher value
# Outline: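 Using yeast strain wt1, compound-induced growth inhibition was determined against vehicle-treated cultures.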
# [3] = NCI Yeast Anticancer Drug Screen. Data for the rad50EPP+ strain (AID 151);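 further: 0% = growth of vehicle-treated control cultures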; details: S. cerevisiae rad50 mutant strain, stronger effect = higher value
# Outline: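 Growth inhibition read against vehicle controls in rad50EPP+ yeast, a strain altered in DNA damage repair, after compound exposure.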
# [4] = NCI Yeast Anticancer Drug Screen. Data for the mgt1 strain (AID 153); details: S. cerevisiae mgt1 mutant growth inhibition, stronger effect = higher value
# Outline: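 mgt1 yeast grown with test compound; read-out is growth inhibition versus vehicle-treated cultures.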
# [5] = NCI Yeast Anticancer Drug Screen. Data for the rad50 strain (AID 155);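 further: 0% = growth of vehicle-only cultures of the same strain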; details: S. cerevisiae rad50 strain growth inhibition, stronger effect = higher value
# Outline: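 Relative growth inhibition (compound vs vehicle) was measured in yeast with a defined repair-gene alteration.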
# [6] = NCI Yeast Anticancer Drug Screen. Data for the mec2-1 strain (AID 157); details: S. cerevisiae mec2-1 strain, stronger effect = higher value
# Outline: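 Yeast mec2-1 mutant treated with compound. Readout: growth inhibition vs vehicle controls.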
# [7] = NCI Yeast Anticancer Drug Screen. Data for the rad14 strain (AID 159);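 further: 0% = growth of vehicle-treated control cultures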; details: S. cerevisiae rad14 strain growth inhibition, stronger effect = higher value
# Outline: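 Screen for anticancer potential: a yeast strain altered in DNA damage repair is grown with compound, and reduced growth is quantified against vehicle controls.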
# [8] = NCI Yeast Anticancer Drug Screen. Data for the sgs1 mgt1 strain (AID 161);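 further: 0% = growth of cultures given vehicle only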; details: S. cerevisiae sgs1 mgt1 strain, at 50.0 µM, stronger effect = higher value
# Outline: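 Inhibition of yeast growth, normalised to vehicle-treated controls, is reported for a strain bearing genetic alterations in DNA damage repair.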
# [9] = NCI Yeast Anticancer Drug Screen. Data for the CLN2oe strain (AID 163);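 further: 0% = growth of vehicle-only control cultures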; details: S. cerevisiae CLN2oe strain, stronger effect = higher value
# Outline: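 Read-out: yeast growth inhibition, expressed relative to vehicle-only controls. The strain bears an engineered cell-cycle alteration.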
# [10] = NCI Yeast Anticancer Drug Screen. Data for the cln2 rad14 strain (AID 165);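 further: 0% = growth equal to vehicle treated cultures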; details: S. cerevisiae cln2 rad14 strain, at 50.0 µM, stronger effect = higher value
# Outline: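 cln2 rad14 yeast strain; compound exposure; growth inhibition read vs vehicle controls.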
# [11] = NCI Yeast Anticancer Drug Screen. Data for the bub3 strain (AID 167); details: S. cerevisiae bub3 mutant strain, stronger effect = higher value
# Outline: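 Screening used yeast with an engineered genetic alteration affecting cell cycle control. Compound-exposed cultures were compared with vehicle cultures, and reduced growth was taken as inhibition.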
# [12] = NCI Yeast Anticancer Drug Screen. Data for the wt2 strain (AID 169);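 further: 0% = growth of vehicle-treated yeast cultures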; details: S. cerevisiae wt2 strain growth inhibition, stronger effect = higher value
# Outline: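 Read-out: growth inhibition versus vehicle-treated control cultures after compound exposure of the yeast strain.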
# [13] = NCI Yeast Anticancer Drug Screen. Data for the mlh1 strain (AID 171);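 further: 0% = growth of vehicle-treated control cultures of the same strain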; details: S. cerevisiae mlh1 strain growth inhibition, stronger effect = higher value
# Outline: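 Read-out: growth inhibition versus vehicle controls. Strain: engineered yeast with a defined DNA repair or cell cycle defect, compound-treated.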
# [14] = NCI Yeast Anticancer Drug Screen. Data for the sgs1 strain (AID 173);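 further: 0% = growth of vehicle-only control cultures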; details: S. cerevisiae sgs1 mutant, stronger effect = higher value
# Outline: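 Read-out: yeast growth inhibition relative to vehicle controls, following compound exposure of a strain with a defined DNA repair/cell cycle alteration.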
# [15] = NCI Yeast Anticancer Drug Screen. Data for the mlh1 rad18 strain (AID 175); details: S. cerevisiae mlh1 rad18 strain growth inhibition; at 50.0 µM; stronger effect = higher value
# Outline: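 Yeast w/ defined DNA-repair lesions; compound exposure; growth vs vehicle controls → % inhibition.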
# [16] = NCI Yeast Anticancer Drug Screen. Data for the rad18 strain (AID 177); details: S. cerevisiae rad18 mutant growth inhibition, stronger effect = higher value
# Outline: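 Readout: growth inhibition vs vehicle controls. Cells: genetically altered yeast strain, DNA repair defect.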
structure (smiles),measurement,setting,value
CC1=C2C(=C[C@@](C)(CO)[C@@H]2O)C(=O)[C@](C)(O)C12CC2,growth inhibition,[1]; at 1.2 µM,2%
same,growth inhibition,[1]; at 3.7 µM,9%
same,growth inhibition,[1]; at 11.0 µM,21%
same,growth inhibition,[1]; at 33.0 µM,42%
same,growth inhibition,[1]; at 100.0 µM,74% (active)
same,growth inhibition,[2]; at 1.2 µM,1%
same,growth inhibition,[2]; at 3.7 µM,-1%
same,growth inhibition,[2]; at 11.0 µM,0%
same,growth inhibition,[2]; at 33.0 µM,0%
same,growth inhibition,[2]; at 100.0 µM,25%
same,growth inhibition,[3]; at 1.2 µM,-3%
same,growth inhibition,[3]; at 3.7 µM,-1%
same,growth inhibition,[3]; at 11.0 µM,1%
same,growth inhibition,[3]; at 33.0 µM,-2%
same,growth inhibition,[3]; at 100.0 µM,1%
same,growth inhibition,[4]; at 1.2 µM,-3%
same,growth inhibition,[4]; at 3.7 µM,-1%
same,growth inhibition,[4]; at 11.0 µM,0%
same,growth inhibition,[4]; at 33.0 µM,2%
same,growth inhibition,[4]; at 100.0 µM,0%
same,growth inhibition,[5]; at 1.2 µM,2%
same,growth inhibition,[5]; at 3.7 µM,2%
same,growth inhibition,[5]; at 11.0 µM,11%
same,growth inhibition,[5]; at 33.0 µM,31%
same,growth inhibition,[5]; at 50.0 µM,33.8%
same,growth inhibition,[5]; at 100.0 µM,70% (active)
same,growth inhibition,[6]; at 1.2 µM,0%
same,growth inhibition,[6]; at 3.7 µM,0%
same,growth inhibition,[6]; at 11.0 µM,1%
same,growth inhibition,[6]; at 33.0 µM,13%
same,growth inhibition,[6]; at 50.0 µM,22.9%
same,growth inhibition,[6]; at 100.0 µM,48%
same,growth inhibition,[7]; at 1.2 µM,1%
same,growth inhibition,[7]; at 3.7 µM,-1%
same,growth inhibition,[7]; at 11.0 µM,4%
same,growth inhibition,[7]; at 33.0 µM,13%
same,growth inhibition,[7]; at 100.0 µM,41%
same,growth inhibition,[8],44%
same,growth inhibition,[9]; at 1.2 µM,-5%
same,growth inhibition,[9]; at 3.7 µM,-8%
same,growth inhibition,[9]; at 11.0 µM,-10%
same,growth inhibition,[9]; at 33.0 µM,-13%
same,growth inhibition,[9]; at 100.0 µM,-5%
same,growth inhibition,[10],22.6%
same,growth inhibition,[11]; at 1.2 µM,-4%
same,growth inhibition,[11]; at 3.7 µM,-5%
same,growth inhibition,[11]; at 11.0 µM,-7%
same,growth inhibition,[11]; at 33.0 µM,-10%
same,growth inhibition,[11]; at 50.0 µM,-41%
same,growth inhibition,[11]; at 100.0 µM,-12%
same,growth inhibition,[12]; at 1.2 µM,-2%
same,growth inhibition,[12]; at 3.7 µM,0%
same,growth inhibition,[12]; at 11.0 µM,0%
same,growth inhibition,[12]; at 33.0 µM,0%
same,growth inhibition,[12]; at 100.0 µM,1%
same,growth inhibition,[13]; at 1.2 µM,0%
same,growth inhibition,[13]; at 3.7 µM,1%
same,growth inhibition,[13]; at 11.0 µM,2%
same,growth inhibition,[13]; at 33.0 µM,3%
same,growth inhibition,[13]; at 100.0 µM,7%
same,growth inhibition,[14]; at 1.2 µM,3%
same,growth inhibition,[14]; at 3.7 µM,10%
same,growth inhibition,[14]; at 11.0 µM,24%
same,growth inhibition,[14]; at 33.0 µM,50%
same,growth inhibition,[14]; at 100.0 µM,73% (active)
same,growth inhibition,[15],11.7%
same,growth inhibition,[16]; at 1.2 µM,37%
same,growth inhibition,[16]; at 3.7 µM,74% (active)
same,growth inhibition,[16]; at 11.0 µM,90% (active)
same,growth inhibition,[16]; at 33.0 µM,93% (active)
same,growth inhibition,[16]; at 100.0 µM,95% (active)
